# Values of other authors, collected in PubChem BioAssay AID977611.
# Among all 3,900 compounds or so, about 3,900 (100%) were called active. The limit is not given here; nearly all actives have Kd up to about 4200 µM. So high a share suggests a set chosen from earlier hits. This is one part of the list. Bridge positions count the residues as written; N and C are the ends. Square brackets hold non-standard residues; d marks the D form. Peptide text beside a SMILES is read from it. Orn(CH(NH2)2) = NC(N)NCCC[C@H](N)C(=O)O
# Test: PubChem AID 977611
# Settings: PDB protein-ligand complexes, literature Kd
molecule,measurement,setting,value
O=C1N=C(N=Nc2c(O)[nH]c3ccc(S(O)(O)O)cc23)S/C1=C\c1ccco1,Kd,"protein: NUCLEOCAPSID PROTEIN P7, PDB entry 2m3z",0.27 µM (active)
Oc1ccc2c3c1O[C@H]1c4[nH]c5ccccc5c4C[C@@]4(O)[C@@H](C2)N(CC2CC2)CC[C@]314,Kd,"protein: Soluble cytochrome b562, Delta-type opioid receptor chimeric protein, PDB entry 4n6h",0.00052 µM (active)
H-SPSGVFTFG-OH,Kd,"protein: Capsid protein p24, PDB entry 4u0c",49 µM (active)
same,Kd,"protein: Gag polyprotein, PDB entry 4u0d",49 µM (active)
H-SSKPDIVG-OH,Kd,"protein: NprR, PDB entry 4gpk",0.03 µM (active)
H-KHWVYY-OH,Kd,PDB entry 1abt,1.4 µM (active)
CC(C)[C@H](NC(=O)[C@H](CO[P+](O)(O)O)NC(=O)[C@H](Cc1cnc[nH]1)NC(=O)[C@@H](N)Cc1ccc(O)cc1)C(=O)N[C@H](C(=O)N[C@@H](CCCNC(N)N)C(=O)N[C@@H](Cc1ccc(O)cc1)C(=O)N[C@@H](C)C(=O)O)C(C)C,Kd,"protein: MOB kinase activator 1A, PDB entry 4jiz",2.4 µM (active)
OC[C@H]1O[C@@H](S[C@@H]2O[C@H](CO)[C@H](O)[C@H](O)[C@H]2O)[C@H](O)[C@@H](O)[C@H]1O,Kd,"protein: Galectin-3, PDB entry 4jc1",50 µM (active)
OC[C@H]1O[C@@H](S[C@@H]2O[C@H](CO)[C@H](O)[C@H](O)[C@@H]2O)[C@@H](O)[C@@H](O)[C@H]1O,Kd,"protein: Galectin-3, PDB entry 4jck",4300 µM (active)
O=c1cccc2n1C[C@@H]1CNC[C@H]2C1,Kd,"protein: Aplysia californica acetylcholine-binding protein (AChBP), PDB entry 4AFO",1.64 µM (active)
same,Kd,"protein: Aplysia californica acetylcholine-binding protein (AChBP), PDB entry 4bqt",1.64 µM (active)
Cc1ccc(N2C(=O)C(=O)/C(=C(/O)c3ccccc3)[C@@H]2c2cc(Br)cs2)cc1C(=O)O,Kd,"protein: Polymerase cofactor Ebola virus VP35, PDB entry 4ibd",215 µM (active)
O=C1C(=O)N(c2ccc(Cl)c(C(=O)O)c2)[C@@H](c2cc(Br)cs2)/C1=C(\O)c1ccccc1,Kd,"protein: Polymerase cofactor Ebola virus VP35, PDB entry 4ibe",70.6 µM (active)
O=C(O)[C@H]1C2CCC(CC2)[C@@H]1Nc1nc(-c2c[nH]c3ncc(F)cc23)ncc1F,Kd,"protein: Influenza polymerase basic protein 2 (PB2), PDB entry 4p1u",0.003 µM (active)
Cc1cccc(/C(O)=C2\C(=O)C(=O)N(c3ccc(CC(=O)O)cc3)[C@H]2c2cc(Cl)c3c(c2)OCO3)c1,Kd,"protein: Polymerase cofactor Ebola virus VP35, PDB entry 4ibg",108 µM (active)
O=C1C(=O)N(c2cccc(C(=O)O)c2)[C@@H](c2cc(Cl)c3c(c2)OCO3)/C1=C(\O)c1cccc(C(F)(F)F)c1,Kd,"protein: Polymerase cofactor Ebola virus VP35, PDB entry 4ibi",73 µM (active)
O=C(O)c1cccc(N2C(=O)C(O)=C(C(=O)c3ccc(Cl)s3)[C@@H]2c2cc(Cl)c3c(c2)OCO3)c1,Kd,"protein: Polymerase cofactor Ebola virus VP35, PDB entry 4ibk",50.4 µM (active)
O=C(O)Cc1ccc(N2C(=O)C(=O)/C(=C(/O)c3ccccc3Cl)[C@@H]2c2ccccc2Cl)cc1,Kd,"protein: Polymerase cofactor Ebola virus VP35, PDB entry 4ibc",1050 µM (active)
O=C1C(=O)N(c2cccc(C(=O)O)c2)[C@@H](c2cccc(C(F)(F)F)c2)/C1=C(\O)c1cccc(C(F)(F)F)c1,Kd,"protein: Polymerase cofactor Ebola virus VP35, PDB entry 4ibj",47 µM (active)
CCN1c2cc(N)ccc2-c2ccc(N)cc2[C@H]1c1ccccc1,Kd,"protein: Putative regulatory protein, PDB entry 3vvy",14.6 µM (active)
CO[C@@H]1O[C@@H](C)[C@@H](O)[C@@H](O)[C@@H]1O,Kd,"protein: Ralstonia solanacearum fucose-binding lectin protein, PDB entry 4csd",1.23 µM (active)
Nc1c(O)n(Cc2ccccc2)c(=O)[nH]c1=O,Kd,"protein: Glucose-1-phosphate thymidylyltransferase (RmlA), PDB entry 3zll",0.395 µM (active)
same,Kd,"protein: Glucose-1-phosphate thymidylyltransferase (RmlA), PDB entry 4AS6",0.395 µM (active)
C[C@@H](O)[C@H](NC(=O)[C@@H]1CCCN1C(=O)[C@H](CO[P+](O)(O)O)NC(=O)[C@@H](N)Cc1ccc(O)cc1)C(=O)N[C@@H](CO)C(=O)N1CCC[C@H]1C(=O)O,Kd,"protein: CTD INTERACTING DOMAIN of RNA processing factor SCAF8, PDB entry 3d9n",90 µM (active)
C[C@@H](O)[C@H](NC(=O)[C@@H]1CCCN1C(=O)[C@H](CO)NC(=O)[C@@H](N)Cc1ccc(O)cc1)C(=O)N[C@@H](CO[P+](O)(O)O)C(=O)N1CCC[C@H]1C(=O)N[C@@H](CO)C(=O)O,Kd,"protein: CTD INTERACTING DOMAIN of RNA processing factor SCAF8, PDB entry 3d9m",330 µM (active)
C[C@H](Nc1nc(-c2c[nH]c3ncc(Cl)cc23)ncc1F)C(=O)N(C)C,Kd,"protein: Influenza polymerase basic protein 2 (PB2), PDB entry 4ncm",0.1 µM (active)
CC(C)[C@H](NC(=O)[C@H](Cc1c[nH]c2ccccc12)NC(=O)[C@H](Cc1c[nH]cn1)NC(=O)[C@H](CCCCN)NC(=O)[C@H](Cc1c[nH]c2ccccc12)NC(=O)CNC(=O)[C@H](CCCNC(N)N)NC(=O)[C@@H](N)Cc1ccc(O)cc1)C(=O)N[C@@H](Cc1ccc(O)cc1)C(=O)N[C@@H](Cc1ccc(O)cc1)C(=O)N[C@H](C(=O)N[C@H]1CSSC[C@@H](C(=O)N2CCC[C@H]2C(=O)N[C@@H](CC(=O)O)C(=O)N[C@H](C(=O)N2CCC[C@H]2C(=O)N[C@@H](Cc2ccc(O)cc2)C(=O)O)[C@@H](C)O)NC1=O)[C@@H](C)O (H-Y[Orn(CH(NH2)2)]GWKHWVYYTCCPDTPY-OH; disulfide 12-13),Kd,"protein: Cbtx, PDB entry 1lxh",0.065 µM (active)
CC(C)[C@H](NC(=O)[C@H](Cc1c[nH]c2ccccc12)NC(=O)[C@H](Cc1c[nH]cn1)NC(=O)[C@H](CCCCN)NC(=O)[C@H](Cc1c[nH]c2ccccc12)NC(=O)CNC(=O)[C@H](CCCNC(N)N)NC(=O)[C@@H](N)Cc1ccc(O)cc1)C(=O)N[C@@H](Cc1ccc(O)cc1)C(=O)N[C@@H](Cc1ccc(O)cc1)C(=O)N[C@H](C(=O)N[C@H]1CSSC[C@@H](C(=O)N2CCC[C@H]2C(=O)N[C@@H](CC(=O)O)C(=O)N[C@H](C(=O)N2CCC[C@H]2C(=O)N[C@@H](Cc2ccc(O)cc2)C(=O)O)[C@H](C)O)NC1=O)[C@@H](C)O,Kd,PDB entry 1idg,0.065 µM (active)
C[C@H](CC(=O)O)c1n[nH]c2nc(N)[nH]c(=O)c2c1=O,Kd,"protein: Dihydropteroate Synthase, PDB entry 4d8z",0.51 µM (active)
